This is a sample that favours compounds with a hit; in the whole collection about 3.5% have one here.
mHTT-CaM PPI inh – disrupts binding of mutant huntingtin to calmodulin | P42858 | AlphaScreen His-mHTT/GST-CaM binding, luminescence | inhibition, % at 15 µM | actives 3.6% (n = 190,000);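 further: 0% = both proteins with DMSO and 100% = one protein alone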
Pf apPOL inh – Pf-apPOL DNA polymerase inhibition; Recombinant Pf-apPOL, molecular beacon fluorescence, 1.5 h; inhibition, % at 10 µM; actives 0.25% (n = 210,000)
* hit, by the source's call; i = inactive; / = no result given; + = active, no number. No stated cut-off is given here; in the data, active means inhibition above about 50%; inactive means the rest.

SMILES | mHTT-CaM PPI inh | Pf apPOL inh
Cc1ccc(OCC(O)CN2CCN(c3ccccc3)CC2)c(C)c1 (centres undefined) | 13.8 | 1.9
N#CC1=C(O)NC(=O)C([n+]2ccccc2)C1c1ccccc1I (centres undefined) | 34.0 | 7.0
COc1ccc(CCNC(=O)c2nc(-c3cccc(F)c3)n3c2CCCCC3)cc1OC | 50.6* | 4.7
O=C(O)c1c[nH]c2c(F)c(F)c(F)c(NCc3ccccc3)c2c1=O | 3.9 | 0.3
COc1ccccc1C(=O)N1CCN(c2ccc([N+](=O)[O-])c(N3CCCCC3)c2)CC1 | 52.8* | -7.5
Brc1ccc2[nH]c3c(c2c1)CCCCC3 | 52.7* | /
COC(=O)c1c(NC(=O)CN2C(=O)CCC2=O)sc(Cc2ccc3c(c2)OCO3)c1C | 44.7 | -7.7
Cc1ccc(-n2nc(C)c3sc(N4CCC(NC(=O)C5CCCO5)CC4)nc32)cc1 (centres undefined) | 4.2 | -6.9
Cc1cc(Cl)cc2sc(N(CCCn3ccnc3)C(=O)c3cccs3)nc12 | 81.7* | -6.8
CCc1ccc(N(CC(=O)N2CCN(c3ccccc3)CC2)S(=O)(=O)c2ccccc2)cc1 | 53.5* | 2.8
COc1cc(SC)ccc1C(=O)Nc1nc2ccc(S(C)(=O)=O)cc2s1 | 63.0* | -0.4
O=C(c1cccc([N+](=O)[O-])c1)N1CCOCC1 | 0.4 | -4.6
O=C1CCCC2=C1C(c1ccccc1Cl)n1c(nc3ccccc31)N2 (centres undefined) | -5.0 | -11.8
Cc1ccc(N2CC(NC(=O)N(CCO)Cc3ccccc3)CC2=O)cc1 (centres undefined) | -0.3 | 10.5
CCN1c2ccccc2-n2cccc2C12CCN(C(=O)Nc1cc(C)ccc1C)CC2 | 0.5 | -2.1
COc1cccc(Oc2c(C)oc3c(CN4CCCCCC4)c(O)ccc3c2=O)c1 | 9.2 | -5.5
COc1ccccc1CC(=O)Nc1ccc2c(c1)OCO2 | 7.4 | -4.5
N#COc1ccc(Oc2ccc(OC#N)cc2)cc1 | 96.8* | -29.4
COc1ccc(NC(=O)c2c(NC(C)=O)sc3c2CCCC3)c(OC)c1 | -0.7 | -1.9
COc1ccccc1N1CCN(CC(O)COc2cccc3ccccc23)CC1 (centres undefined) | 23.0 | -6.6
CCC(C)NC(=O)CSc1nc2n[nH]c(C)c2c(=N)n1-c1ccc(OC)cc1 (centres undefined) | 48.0 | -4.0
CCN(C(=O)c1coc(=O)c2ccccc12)c1cccc(Cl)c1 | -3.0 | -2.4
Nc1ccc([N+](=O)[O-])cc1C(=O)NNC(=O)c1ccco1 | / | 68.3*
Cc1ccc(N2NC(=O)/C(=C\c3ccc(Cl)cc3Cl)C2=O)cc1Cl | 90.0* | 3.6
COc1ccc(C(=O)N2CC3CC(NC(=O)c4ccccc4)C2C3)c(C)c1 (centres undefined) | 2.8 | -0.8
SMILES | mHTT-CaM PPI inh | Pf apPOL inh
CCOCCCNC(=O)c1nc(-c2cccc(F)c2)n2c1CCCCC2 | 20.3 | -2.0
COc1ccccc1C(NC(=O)Cc1ccccc1)c1ccc2cccnc2c1O (centres undefined) | 35.0 | -4.4
Cc1cccn2c(=O)c3cc(C(=O)NCCc4ccccc4)c(=N)n(CCc4ccccc4)c3nc12 | -3.0 | 6.3
COc1ccc(CN2C(=O)CC(C(=O)O)SC2=Nc2ccc(Cl)cc2)cc1 (centres undefined) | 4.0 | 51.7*
CC1CCN(Cc2csc(N3CCN(C(=O)Cc4cccnc4)CC3)n2)CC1 | 8.1 | -3.2
COc1ccc(C)cc1NC(=O)CCC1CCN(c2cc(NC3CC3)ncn2)CC1 | 39.2 | -3.4
CCN(CC)C(=NS(=O)(=O)c1cc(C)ccc1C)c1ccccc1 | 6.0 | 3.1
Cc1ccc(C(=O)N2CCCC(COc3ccc(C(=O)NC(C)C)cc3)C2)cc1F (centres undefined) | 13.2 | -3.7
Cc1cc(F)ccc1NS(=O)(=O)c1ccc2c(c1)OCCO2 | / | -3.4
N#CC1=C(S)NC(O)(c2ccccc2)C([n+]2ccccc2)C1c1ccccc1Br (centres undefined) | 77.0* | -4.2
O=C(Cc1cccc(F)c1)N1CCCC(c2ccnc(Nc3cccc(F)c3)n2)C1 (centres undefined) | 73.3* | -1.6
CCN(CC)CCNC(=O)CN1N=C(c2ccc(Cl)cc2)CCC1=O | 0.0 | -91.9
CC(C)C1C(=O)N(Cc2cn(CCC3OCCO3)nn2)CCS(=O)(=O)N1Cc1ccc(-c2ccccc2Cl)cc1 (centres undefined) | 66.1* | -1.1
CCCn1ncc(N2CCC(C(=O)NCc3ccc(OC)cc3)CC2)cc1=O | 3.6 | -1.0
Cc1cccc(C(=O)N2CCC(COc3ccccc3C(=O)NC3CC3)CC2)c1 | 13.5 | 3.9
Cc1ccc(C(=O)N2CCC3(CC2)NC(=O)c2ccc(F)cc2N3C)c(C)c1 | -0.3 | -2.4
CC(C)NC(=O)C1CCCN(c2ncc(-c3ccccc3)cn2)C1 (centres undefined) | -7.7 | -1.1
NNC(=O)C(C(=O)NN)C1CCS(=O)(=O)C1 (centres undefined) | -5.3 | /
Cc1cccc(N2CCN(C(=O)C(C)C)C(C)C2=O)c1C (centres undefined) | 1.1 | -5.1
CCOC(=O)Cc1csc(NC(=O)c2cc3cc([N+](=O)[O-])ccc3s2)n1 | 0.1 | 2.4
COc1ccc(-c2csc(Nc3ccc(C(=O)O)cc3)n2)cc1 | 14.7 | 2.3
CCOC(=O)c1c(-c2ccccc2)oc2cc(Br)c(OCC(=O)OC)cc12 | -4.3 | 4.0
COc1cccc(N=Cc2cc([N+](=O)[O-])ccc2O)c1 | 42.0 | -3.3
O=S(=O)(c1cc(Cl)ccc1Cl)n1nnc2ccccc21 | 57.0* | 0.3
CN(C)Cc1c(O)ccc2c(=O)c(Oc3ccc4ccccc4c3)c(C(F)(F)F)oc12 | 76.0* | -1.3
SMILES | mHTT-CaM PPI inh | Pf apPOL inh
Cc1oc(C2CCN(C(=O)c3ccc(F)c(Cl)c3)CC2)nc1C(=O)N1CCOCC1 | 1.3 | -2.6
CCOC(=O)N1CCc2nc(NC(=O)c3sc4ccccc4c3Cl)sc2C1 | 52.9* | -0.9
COc1ccc(C(C)NC(C)=O)cc1OC (centres undefined) | -8.2 | -6.2
COC(=O)c1cccc(NC(=O)N2CCC(c3cc(-c4cccc(OC)c4)n[nH]3)CC2)c1 | 30.4 | -2.9
COc1ccc(C(=O)ON=C2C=CC(=O)C=C2)cc1 | 53.0* | -2.7
COc1ccc(C(NC(=O)CC(C)C)c2ccc3cccnc3c2O)cc1OC (centres undefined) | 24.0 | -8.8
CCOc1ccccc1NC(=O)CC1Nc2cc(C)c(C)cc2NC1=O (centres undefined) | 20.8 | 4.7
Cc1cccc(C2C=C(c3ccc(Br)cc3)Nc3ncnn32)c1 (centres undefined) | -4.0 | -6.9
O=C(Cc1cccs1)N1CCc2nc3cc(-c4ccccc4Cl)[nH]n3c(=O)c2C1 | 52.0* | 24.8
CC1=C(C(=O)Nc2ccccc2)C(c2ccc(OCc3ccccc3)cc2)n2nnnc2N1 (centres undefined) | 62.0* | -4.8
COc1ccc(CCNC(=O)N2CCN(Cc3nc4ccccc4[nH]3)CC2)cc1 | 100.2* | -109.2
COc1cc(C2C(C#N)=C(N)Oc3c2oc(CO)cc3=O)c([N+](=O)[O-])cc1OC (centres undefined) | 22.0 | 4.2
CCC(=O)Nc1cccc(-c2noc(C3CCCN(C(=O)c4cccc(C)c4)C3)n2)c1 (centres undefined) | 7.6 | -2.2
Cc1c(C)n(CC(O)CNc2ccc(I)cc2)c2ccccc12 (centres undefined) | 99.0* | 4.7
Cc1ccc(C)c(NC(=O)N2CC3CCCN3c3ccccc32)c1 (centres undefined) | 47.2 | -4.9
CC(C)S(=O)(=O)c1ccc(CC(=O)OCc2cc(-c3ccco3)on2)cc1 | 13.4 | 7.9
O=C(c1ccc(Cn2cncn2)cc1)N1CCc2ccccc2C1 | 3.3 | -10.1
Cc1nc(Nc2ccccc2)sc1C(=O)Nc1ccc(F)cc1 | -1.0 | -0.6
COc1cc(C=Nc2ccc(Nc3ccccc3)cc2)ccc1O | 92.0* | -3.5
O=c1c2ccccc2nc2c3ccccc3c(NCc3ccco3)nn12 | 65.0* | -2.1

Screens (PubChem BioAssay)
